The values that follow come from PubChem BioAssay (NCI).

Several values for one entry are separate records, joined by “and”; a condition that tells them apart may be missing. Equal entries are not always repeated. This is part of a sample that, as a whole, favours compounds with a hit. Of some 83,000 tested, about 20% had one in any assay.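 Cells were grown in 96-well plates and exposed to the test compound at a single concentration for 48 hours; results are reported as percent growth, with values below 10 considered active.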 Activity calls are given as the source filed them.

Experiment in all cases: NCI-60 one-dose screen, 48 h (100 = growth as untreated, 0 = no growth, -100 = all killed)
One assay deals with ACHN renal. Conditions: 10 µM unless noted.
For a further assay, the system named is CAKI-1 renal. Conditions: 10 µM unless noted.
The subject of another assay is A498 renal. Conditions: 10 µM unless noted.
The subject of a further assay is HL-60(TB) leukemia. Conditions: 10 µM unless noted.
The subject of a further assay is CCRF-CEM leukemia. Conditions: 10 µM unless noted.
The next assay has as its system MOLT-4 leukemia. Conditions: 10 µM.
In a further assay the test system is SR leukemia. Conditions: 10 µM.
Another assay concerns RPMI-8226 leukemia. Conditions: 10 µM unless noted.
A further assay has as its system OVCAR-8 ovarian. Conditions: 10 µM unless noted.
Another assay concerns OVCAR-5 ovarian. Conditions: 10 µM unless noted.
A further assay concerns OVCAR-4 ovarian. Conditions: 10 µM unless noted.
For a further assay, the system named is SK-OV-3 ovarian. Conditions: 10 µM unless noted.
A further assay concerns IGROV1 ovarian. Conditions: 10 µM.
The next assay concerns OVCAR-3 ovarian. Conditions: 10 µM unless noted.
The subject of another assay is HS 578T breast. Conditions: 10 µM unless noted.
The test system of the next assay is NCI/ADR-RES ovarian. Conditions: 10 µM unless noted.
For the next assay, the system named is T-47D breast. Conditions: 10 µM unless noted.
Another assay deals with BT-549 breast. Conditions: 10 µM.
The subject of another assay is MDA-MB-435 melanoma. Conditions: 10 µM unless noted.
The next assay concerns SW-620 colon. Conditions: 10 µM unless noted.
The next assay concerns MCF7 breast. Conditions: 10 µM unless noted.
Another assay has as its system HCT-116 colon. Conditions: 10 µM unless noted.
For a further assay, the system named is HCC-2998 colon. Conditions: 10 µM unless noted.
In a further assay the test system is KM12 colon. Conditions: 10 µM unless noted.
For the next assay, the system named is UACC-62 melanoma. Conditions: 10 µM unless noted.
The next assay relates to TK-10 renal. Conditions: 10 µM unless noted.

For `NC(=O)OCC(CO)(c1ccccc1)c1ccccc1`, the growth with ACHN renal was 98.1% (inactive); in the assay on CAKI-1 renal it was 91.8% (inactive); in the assay on A498 renal, 81.7% (inactive); in the assay with HL-60(TB) leukemia it was 114% (inactive); with CCRF-CEM leukemia, 94.4% (inactive); in the assay on MOLT-4 leukemia it was 98.7% (inactive). For the same compound, the growth is 96.5% (inactive) in the assay with SR leukemia; 98.4% (inactive) with RPMI-8226 leukemia; 100% (inactive) in the assay on OVCAR-8 ovarian; 95.3% (inactive) in the assay with OVCAR-5 ovarian; 99.7% (inactive) with OVCAR-4 ovarian; 99.1% (inactive) in the assay on SK-OV-3 ovarian. Further, the growth was 103% (inactive) in the assay with IGROV1 ovarian; 100% (inactive) in the assay with OVCAR-3 ovarian; 110% (inactive) in the assay on HS 578T breast; 108% (inactive) with NCI/ADR-RES ovarian; 97.3% (inactive) in the assay with T-47D breast; 107% (inactive) with BT-549 breast. The growth in the assay with MDA-MB-435 melanoma was 101% (inactive); in the assay on SW-620 colon, 107% (inactive); in the assay on MCF7 breast, 99.3% (inactive); in the assay with HCT-116 colon it was 92.1% (inactive); in the assay with HCC-2998 colon it was 107% (inactive); with KM12 colon, 96.6% (inactive).
As for `FC(F)(F)c1nn[nH]n1`, the growth in the assay on HL-60(TB) leukemia was 102% (inactive).
On the same count and under the same terms, under `COc1ccc(-c2cc(-c3cccc(NS(C)(=O)=O)c3)nc(N)c2C#N)cc1` stands 0.807% (active).
With `CCCCCN1C(=O)C(CO)N=C(c2cccc(O)c2)c2ccccc21` (centres undefined), the growth with UACC-62 melanoma was 81.1% [30 µM] (inactive); with TK-10 renal it was 91% [30 µM] (inactive); in the assay with MCF7 breast, 91.1% [30 µM] (inactive).
As for `CC1=NN(c2cccc(S(N)(=O)=O)c2)C(=O)C1`, in the assay on HL-60(TB) leukemia, the growth is 124% (inactive).
On the same count and under the same terms, in the case of `COc1ccc(N2C(=O)C(Oc3ccccc3)C2c2ccc(C)cc2)cc1` (centres undefined) it was 85.4% (inactive).
Consider `CN(N)/N=N/c1nc[nH]c1C(N)=O`, for which the growth in the assay on UACC-62 melanoma was -13.9% [100 µM] (active) and 0.502% [100 µM] (active); in the assay on TK-10 renal, 5.8% [100 µM] (active) and 2.21% [100 µM] (active); with MCF7 breast, 19% [100 µM] (inactive) and 4.05% [100 µM] (active).
